# In PubChem BioAssay (NCI):
# Compounds without any hit were thinned out: in the full panel of roughly 83,000, 20% have a hit.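 For each line, cells grew in 96-well plates with the test compound present at a single concentration for 48 hours.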 A number with no mark means an inactive call. Active and inactive are the calls of the source. Rule for the calls: active = growth percent below 10; inactive = the rest.
# Key:
# Test in all cases: NCI-60 one-dose screen, 48 h (100 = growth as untreated, 0 = no growth, -100 = all killed)
# Settings in all cases: 10 µM
# [1] = test system: NCI-H23 lung
# [2] = test system: NCI-H226 lung
# [3] = test system: HOP-62 NSCLC
# [4] = test system: NCI-H460 lung
# [5] = test system: HOP-92 NSCLC
# [6] = test system: NCI-H522 lung
# [7] = test system: A549/ATCC NSCLC
# [8] = test system: 786-0 renal
# [9] = test system: COLO 205 colon
# [10] = test system: DU-145 prostate
# [11] = test system: K-562 leukemia
# [12] = test system: MALME-3M melanoma
# [13] = test system: MDA-MB-231 breast
# [14] = test system: RXF 393 renal
# [15] = test system: SF-268 CNS
# [16] = test system: SF-295 CNS
# [17] = test system: SF-539 CNS
# [18] = test system: UACC-257 melanoma
# [19] = test system: M14 melanoma
Compound,growth [1],growth [2],growth [3],growth [4],growth [5],growth [6],growth [7],growth [8],growth [9],growth [10],growth [11],growth [12],growth [13],growth [14],growth [15],growth [16],growth [17],growth [18],growth [19]
COc1cc(C)ccc1Oc1nc(Nc2ccc(N3CCOCC3)cc2)ncc1NC(=O)Nc1cc(C(F)(F)F)cc(C(F)(F)F)c1,72%,84.3%,58.5%,24.7%,66.8%,73.2%,14.5%,55%,109%,23.3%,40.3%,108%,51.5%,-27.6% (active),49.7%,60.2%,65.6%,84.3%,73%
CNC(=O)c1cn2c3c(c(N4CCN(C)CC4)c(F)cc3c1=O)OC[C@@H]2C,96.3%,93%,94.5%,103%,98.5%,90.4%,95.7%,96.2%,110%,104%,102%,106%,102%,103%,97%,98.7%,105%,,106%
CCN(CC)CCOC(=O)c1cc(OCc2ccccc2)c(OCc2ccccc2)c(OCc2ccccc2)c1,58.6%,73.6%,62.4%,12.4%,40%,45%,42.5%,52.1%,62.1%,64.6%,0.819% (active),54%,16%,47%,59.3%,84.5%,81.1%,73.8%,18.4%
C#CCOc1c(OC)cc(C(=O)/C(C)=C/c2cccc(N=[N+]=[N-])c2)cc1OC,36.4%,68.9%,36%,16.7%,63.1%,-48.6% (active),18.8%,23.7%,-31.8% (active),11.7%,14.4%,54.7%,30.5%,-8.56% (active),42.6%,8.17% (active),-12.5% (active),,5.53% (active)
CNC(=O)c1cc(Oc2ccc3c(c2)sc2nc(-c4ccc(NC(=O)Nc5ccc(Cl)c(C(F)(F)F)c5)cc4)cn23)ccn1,84.7%,101%,79.1%,92.5%,88.6%,59%,79.8%,72.6%,89.6%,75.5%,74.7%,83.7%,77.4%,84.6%,84.8%,76.3%,56.2%,,85.5%
N#Cc1c(N)nc(-c2cc(F)cc(C(F)(F)F)c2)nc1-c1ccccc1F,51.9%,30.1%,21.9%,15.2%,34.7%,68.3%,41.7%,1.27% (active),24.7%,61%,56.7%,33.2%,21.3%,37.4%,55.3%,35.2%,52.1%,,63.1%
CN(C)CCCOc1ccc(NC2=C(Cl)C(=O)C(Nc3ccc(OCCCN(C)C)cc3)=C(Cl)C2=O)cc1,-72% (active),-84.1% (active),-98.2% (active),-65.7% (active),-74.9% (active),-75.2% (active),-56.2% (active),-50% (active),-74.3% (active),-95.8% (active),-11.7% (active),-71.7% (active),-80.2% (active),-97.9% (active),-51.2% (active),-22.8% (active),-87.9% (active),-88.2% (active),-71.8% (active)
CCC(C)[C@H](NC(C)=O)C(=O)N[C@@H](CCCNC(=N)N)C(=O)N[C@@H](CCCCN)C(=O)N[C@@H](CC1CCC(O)CC1)C(=O)NC(C(=O)N[C@@H](CCSC)C(=O)N[C@@H](CCCNC(=N)N)C(=O)N[C@@]1(C)CCC/C=C\CCC[C@@](C)(C(=O)NC(C(=O)N[C@@H](CCC(=O)O)C(=O)N[C@@H](CC(C)C)C(=O)N[C@H](C(=O)N[C@@H](CCC(=O)O)C(N)=O)C(C)C)[C@@H](C)O)NC(=O)[C@H](CCC(N)=O)NC(=O)[C@H](CC(C)C)NC(=O)[C@H](CC(C)C)NC1=O)[C@@H](C)O (stereo partly specified),106%,108%,108%,103%,103%,102%,96.3%,98.7%,89.9%,93.7%,95.4%,102%,98.8%,86.4%,47.9%,101%,97.7%,,75.6%
C=CCn1c(SCC(=O)Nc2ccc(C(=O)/C=C/c3ccc(OC)cc3)cc2)nnc1-c1ccc(OC)c(OC)c1,89.3%,82.7%,92.6%,91.7%,83.2%,65.6%,85.8%,79.9%,114%,97.7%,63.6%,110%,72.3%,84.7%,84.1%,93.5%,102%,84.6%,89.6%
COc1ccc(-c2n[nH]nc2-c2cc(OC)c3c(c2OC)OCO3)cc1,45.6%,75%,36.1%,11.4%,8.78% (active),-12.8% (active),33.3%,65.6%,12.9%,10.2%,10.7%,61.7%,32%,-9.08% (active),48.8%,4.67% (active),-2.99% (active),48%,20.6%
Oc1ccc(/C=N/N=C2c3ccccc3-c3ccccc32)c(O)c1,70.2%,60.5%,82.3%,83.2%,79.5%,74.5%,54.8%,80.4%,88%,90%,64.8%,105%,48.3%,49.6%,83.1%,101%,89.1%,84.7%,74.4%
O=C(O)c1ccc(-n2cc(CNc3ccc(Oc4ccccc4)cc3)c(-c3ccccc3)n2)cc1,81.1%,99.3%,122%,90.2%,89%,84.4%,76.5%,90.6%,101%,99.8%,78.3%,88.6%,92%,86.9%,90.2%,72.1%,90.6%,,97.2%
COc1ccc(/C=C/C(=O)C(=O)/C=C/c2ccc(OC)c(OC)c2)cc1OC,21.6%,38.9%,93.2%,51.7%,109%,47.8%,69.9%,3.43% (active),-20.8% (active),22.5%,7.11% (active),54.5%,2.99% (active),-63.3% (active),13.2%,73.8%,6.56% (active),,-10.5% (active)
COc1ccc(-c2cc(-c3ccc(OC)c(OC)c3)nc(SCCCC(=O)NO)n2)cc1,-26.8% (active),-15.3% (active),-13.3% (active),-4.97% (active),-28.6% (active),2.7% (active),-0.0794% (active),-20.8% (active),-12.4% (active),-2.45% (active),7.32% (active),-6.87% (active),-10% (active),-46.6% (active),2.03% (active),-36.8% (active),1.28% (active),9.39% (active),-41.5% (active)
COc1cc(NC(=O)C2=C(N3CCOCC3)/C(=C/c3ccc(Cl)cc3)CC2)cc(OC)c1OC,94.6%,86.1%,102%,99.6%,65.3%,29.2%,40.8%,93.2%,98.5%,99.4%,49.7%,93.6%,91.6%,,114%,118%,101%,59.5%,97.3%
NC(=O)c1cccc(-n2ccc3cc(NC(=O)Nc4ccc(Cl)c(C(F)(F)F)c4)ccc32)n1,82.2%,66.2%,86.5%,68%,97.6%,64.7%,68.2%,49.1%,85.6%,95%,59.3%,87.8%,75.8%,2.44% (active),76.6%,58.2%,44.2%,93.3%,78.8%
